DRD3 antagonist – antagonists of human D3 dopamine receptor | D3R cells, DiscoveRx beta-arrestin luminescence, antagonist mode; hits give low values | max response, negative = inhibition, % | hit rate 2.5% among 360,000 | AID 652054; in the data active = max response below about -50%; inconclusive = no clear call, values can overlap the other calls; note: % is set by controls: 0 for no effect and ±100 for the full control effect
Target sequence (P35462 whole entry, looked up): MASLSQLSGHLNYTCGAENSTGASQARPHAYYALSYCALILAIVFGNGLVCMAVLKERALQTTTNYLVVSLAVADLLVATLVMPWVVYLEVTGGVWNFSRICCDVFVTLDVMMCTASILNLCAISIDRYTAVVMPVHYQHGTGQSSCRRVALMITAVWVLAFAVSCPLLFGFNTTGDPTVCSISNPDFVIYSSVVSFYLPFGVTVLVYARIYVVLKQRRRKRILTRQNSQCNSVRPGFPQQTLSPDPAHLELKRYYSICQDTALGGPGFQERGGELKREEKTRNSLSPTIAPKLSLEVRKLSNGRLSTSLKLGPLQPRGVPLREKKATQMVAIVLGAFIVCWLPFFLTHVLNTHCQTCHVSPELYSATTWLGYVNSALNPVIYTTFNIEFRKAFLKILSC
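Cells expressing the human receptor were seeded at 1500 cells/well, incubated overnight at 37 degrees C in 5% CO2, then exposed to library compounds with dopamine controls for 90 minutes at 37 degrees C before luminescent detection.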
D3 ag – D3 dopamine receptor (human) agonism; P35462; D3R DiscoveRx beta-arrestin cells, luminescence, 90 min; max activation, %; hit rate 0.58% among 410,000; AID 652048; in the data active = max activation above about 30%; note: 0% is about no effect
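Cells at 1500/well, incubated overnight, then treated with pinned compounds (dopamine as control) for 90 min at 37 degrees C. DiscoveRx reagent added for 30 - 60 minutes at room temperature; luminescence read.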
D1 antagonist – blocks dopamine activation of the human D1 receptor. HEK293 TREx D1 cells, calcium flux, dopamine EC80; hits give low values. activity change, negative = inhibition, % at 10 µM. hit rate 3.2% among 360,000. AID 504652; in the data active = activity change below about -30%; note: % is set by controls: 0 for no effect and ±100 for the full control effect
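Allosteric or orthosteric antagonism assessed as attenuation of the calcium response to EC80 dopamine, added 180 s after compound, in induced HEK293 Trex D1 cells loaded with no-wash calcium dye.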
D1 potentiator – potentiators of human D1 dopamine receptor. P21728. HEK293 TREx D1 cells, calcium flux, dopamine EC20 potentiation. potentiation, % at 10 µM. hit rate 0.036% among 360,000. AID 504651; in the data active = potentiation above about 30%; note: 0% is about no effect
D1 agonist – agonists of human D1 dopamine receptor | activation, % at 2 µM | HEK293 T-REx D1 cells, calcium flux, agonist mode | P21728 | hit rate 1% among 360,000; in the data active = activation above about 30%; note: 0% is about no effect
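Tetracycline-induced HEK293 TREx D1 cells, force-coupled to calcium signalling, were dye-loaded with a no-wash calcium kit. Compound was pin-added after a 10 s baseline. Fluorescence was read kinetically at 1 cycle/s for 180 s, with calcium rises flagged as agonism.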
* marks the source's active call; other numbers are inactive results; ? = inconclusive; . = no result shown. Most compounds without a hit are left out; they make up all but 6% or so of the library.

SMILES	DRD3 antagonist	D3 ag	D1 antagonist	D1 potentiator	D1 agonist
COC(=O)C1=C(c2ccc(F)cc2F)C[C@@H]2CC[C@H]1N2C(=O)N1CCCC1	-7	-13	2	-8	-1
CC(Cc1ccccc1Sc1ccccc1O)N(C)C (configuration not stated)	-26	-19	-38*	0	40*
CCCN(CCC)c1c([N+](=O)[O-])cc(S(N)(=O)=O)cc1[N+](=O)[O-]	.	-3	.	.	.
O=Cc1c(C(=O)O)n(Cc2ccc(Cl)cc2)c2ccccc12	0	-3	7	-2	54*
NP(=O)(OCCCc1ccccc1)Oc1ccc(Cl)cc1 (configuration not stated)	0	4	-17	-1	1
Cn1c(O)c(C(=N)COc2ccccc2)c(=O)n(C)c1=O	-4	45*	.	.	.
C=CCn1c(O)c(C=Nc2ccc(F)cc2)c(=O)[nH]c1=O	-11	-5	-10	-11	-1
CN1CC[C@@]23CCCC[C@@H]2[C@@H]1Cc1ccc(O)cc13	-13	-6	-32*	-3	7
C#CC(C)(O)CC (configuration not stated)	.	-2	.	.	.
COc1ccc(CN2Cc3cnnn3-c3ccccc3C2C#N)cc1 (configuration not stated)	-78*	-34	.	.	.
c1ccc2c(c1)[nH]c1cnccc12	2	7	17	-2	0
NCC(O)c1cc(O)c(O)cc1F (configuration not stated)	22	176*	-85*	-6	37*
CCN(CC)c1ccc(N=Cc2c(O)n(-c3ccc(Cl)cc3)c(=O)[nH]c2=O)cc1	6	1	-38*	-6	6
O=c1[nH]c(O)c(N=Nc2ccc3c(c2)OCCO3)c(=O)[nH]1	-22	-10	38	-1	1
COCCOCCO	.	-9	.	.	.
COc1ccc(CN2C(=O)NC(=O)/C(=C/c3ccc(OC)c(OC)c3OC)C2=O)cc1	5	4	-35*	-2	7
O=C(COc1ccccc1)N1CCN(C/C=C/c2ccccc2)CC1	?	0	4	8	3
CN1C(=O)[C@@H](NC(=O)c2cc3ccccc3[nH]2)N=C(c2ccccc2)c2ccccc21	.	8	.	.	.
Oc1cc[c]([Hg][Cl])cc1	.	-30	.	.	.
CCCCOCCCn1c(N)c(C(=O)OC(C)COC)c2nc3ccccc3nc21 (configuration not stated)	-20	0	-8	-6	-1
Cc1cccc(-n2c(/C=C/c3cn(C)c4ccccc34)nc3ccccc3c2=O)c1	.	7	-1	-1	1
CCn1ccnc1CN1CCCC(C(=O)c2cc(Cl)ccc2OC)C1 (configuration not stated)	-27	-13	-13	1	2
Cc1ccc(CN2C(=O)NC(=O)C3(Cc4c(nc5ccccn5c4=O)N4CCCCCC43)C2=O)cc1 (configuration not stated)	13	54*	27	11	3
CC(C)(C)CC(C)(C)c1ccc(O)cc1	.	7	.	.	.
Fc1ccccc1CNC1CN2CCC1CC2 (configuration not stated)	-5	-3	2	0	3
SMILES	DRD3 antagonist	D3 ag	D1 antagonist	D1 potentiator	D1 agonist
Oc1cc2c(cc1CN1CCN(c3ccccc3)CC1)CCC2	-7	-2	9	-7	1
C[C@@H](CO)NC(=O)[C@@H]1C=C2c3cccc4[nH]cc(c34)C[C@H]2N(C)C1	.	38*	.	.	.
O=[N+]([O-])c1ccc(N2CCNCC2)cc1N1CCCCC1	-21	-4	-11	1	9
Cc1c(C=O)c2ccccc2n1Cc1ccccc1	-21	-4	-6	2	3
Cc1ccc2c(CN3CC=C(c4ccccc4)CC3)cc(=O)oc2c1C	-27	40*	-14	0	1
O=C1CC(c2ccc(C(F)(F)F)cc2)c2c(c3ccccc3oc2=O)O1 (configuration not stated)	.	-5	0	0	3
CC(=O)c1ccc(OC(=O)N(C)c2ccccc2)cc1	-19	10	-1	10	4
COc1ccccc1N1CCN(CCc2c[nH]c3cc4c(cc23)OCO4)CC1	-79*	-27	.	.	.
Cc1ccc(NC(=O)CN2C(=O)CN=C(c3ccccc3)c3ccccc32)cc1Cl	.	5	-1	-4	4
CCC(=O)O[C@@](Cc1ccccc1)(c1ccccc1)[C@@H](C)CN(C)C	.	-25	.	.	.
CC(=O)OC1(c2ccccc2)CCN(CCc2ccccc2)CC1	.	-11	.	.	.
CCC1(CC)C(=O)N(Cc2ccccc2)C(=O)N(Cc2ccccc2)C1=O	-27	-20	-19	-7	3
CN(C)C(=S)SSC(=S)N(C)C	-74*	6	19	-3	4
CC(NCc1cccc(Cl)c1Cl)C(O)c1ccccc1 (configuration not stated)	-29	-35	15	-5	1
NP(=O)(OCCCc1ccccc1)c1ccccc1 (configuration not stated)	-15	36*	5	1	3
CCc1cc2c(N3CCN(C)CC3)ncnc2s1	?	-1	16	-8	1
Cn1c(=O)oc(=O)c2ccccc21	4	31*	.	.	.
COC(=O)C1=C(c2ccc(Cl)c(C(F)(F)F)c2)C[C@@H]2CC[C@H]1N2C(=O)N1CCCC1	-4	-2	-42*	-1	0
O=C1NCN(c2ccccc2)C12CCN(C(c1ccccc1OC(F)(F)F)c1nnnn1Cc1ccccc1)CC2 (configuration not stated)	92	30*	.	.	.
C[C@H](O)[C@H]1CC[C@H]2[C@@H]3CCC4=CC(=O)CC[C@]4(C)[C@H]3CC[C@]12C	0	-13	-33*	-4	24
COc1ccccc1-n1c(/C=C/c2ccc(O)cc2)nc2ccccc2c1=O	8	2	-30*	0	2
CC1=NN(c2ccccc2)C(=O)C1/C=C1/C(=O)NC(=O)N(c2cc(C)cc(C)c2)C1=O (configuration not stated)	1	-10	-37*	-1	5
COc1cc(OC)c(OC)cc1CNC(C)C(O)c1ccccc1 (configuration not stated)	-67*	1	0	-1	3
OC(CNC1CCCCCCC1)c1ccccc1 (configuration not stated)	.	.	-4	6	5
Cc1ccc(Cl)c(O)c1	.	-13	.	.	.
CCCCCCC(=O)O[C@H]1CC[C@H]2[C@@H]3CC[C@H]4CC(=O)C=C(C)[C@]4(C)[C@H]3CC[C@]12C	.	7	.	.	.
OCCCBr	.	6	.	.	.
Cc1ccccc1CCNCc1ccc(Br)cc1	-59*	-4	3	-1	5
CN1C(CC(O)c2ccccc2)CCCC1CC(O)c1ccccc1 (configuration not stated)	10	-18	-45*	-7	3
CCNC1(c2cccs2)CCCCC1=O (configuration not stated)	.	-10	.	.	.
